According to the supplement of paper PMC11383364:
± gives the standard deviation of the averaged measurements.

test system: SUM149; assay: percent difference in area under dose-response curve of relative cell number, RPMI vs HPLM; higher = drug relatively more effective in HPLM than RPMI (negative = less effective in HPLM); conditions: treatment time: 72 h; dose range: 10-point, 1 nM to 20 µM; media compared: RPMI vs HPLM

Compound | percent difference in area under dose-response curve [%]
COc1cc(O)c(CC=C(C)C)c(O)c1C(=O)/C=C/c1ccc(O)cc1 [Xanthohumol] | -9.86
Cc1ccc(S(=O)(=O)/C=C/C#N)cc1 | 0.814
COc1cc2ncnc(Nc3ccc(F)c(Cl)c3)c2cc1NC(=O)/C=C/CN1CCCCC1 [Dacomitinib] | -9.71
Fc1cc(-c2cccc3ncc(-c4cnn(C5CCNCC5)c4)nc23)cc(F)c1CN1CCOCC1 | 2.04
Nc1ccc(C(=O)Nc2cccc(-c3nc(N4CCOCC4)c4oc5ncccc5c4n3)c2)cn1 | 7.67
CNC(=O)c1cc(Oc2ccc(NC(=O)Nc3ccc(Cl)c(C(F)(F)F)c3)c(F)c2)ccn1 [Regorafenib] | -5.08
CCCCCCCCCCCCC/C=C/[C@@H](O)[C@H](CO)N(C)C [N_N_Dimethylsphingosine] | 6.06
CN(Cc1cnc2nc(N)nc(N)c2n1)c1ccc(C(=O)N[C@@H](CCC(=O)O)C(=O)O)cc1 [Abitrexate] | -8.44
CC(C)(C#N)c1cc(Cn2cncn2)cc(C(C)(C)C#N)c1 [Anastrozole] | -1.33
COc1cc2/c(=N/c3ccc(Br)cc3F)nc[nH]c2cc1OCC1CCN(C)CC1 [Vandetanib] | -3.62
O=C(CCCCCCC(=O)Nc1ccc([C@H]2O[C@@H](CSc3nc(-c4ccccc4)c(-c4ccccc4)o3)C[C@@H](c3ccc(CO)cc3)O2)cc1)NO [Tubacin] | -4.43
CC[C@]1(O)C[C@H]2CN(CCc3c([nH]c4ccccc34)[C@@](C(=O)OC)(c3cc4c(cc3OC)N(C=O)[C@H]3[C@@](O)(C(=O)OC)[C@H](OC(C)=O)[C@]5(CC)C=CCN6CC[C@]43[C@@H]65)C2)C1 [Vincristine] | -16.7
CC(C)c1cc(-c2n[nH]c(=O)n2-c2ccc3c(ccn3C)c2)c(O)cc1O [Ganetespib] | -31.8
C/C=C/C/C=C/CCC(=O)[C@H]1O[C@H]1C(N)=O [Cerulenin] | -9.61
COc1cc(/C=C/C(=O)N2CCC=CC2=O)cc(OC)c1OC [Piperlongumine] | -18.1
Cc1ccc(F)c(NC(=O)Nc2ccc(-c3cccc4[nH]nc(N)c34)cc2)c1 [Linifanib] | 0.938
Cc1cc(Nc2cc(N3CCN(C)CC3)nc(Sc3ccc(NC(=O)C4CC4)cc3)n2)n[nH]1 | -14.9

Compound | percent difference in area under dose-response curve [%]
C[C@@H](Oc1cc(-c2cnn(C3CCNCC3)c2)cnc1N)c1c(Cl)ccc(F)c1Cl [Crizotinib] | -5.74
COc1cc(Br)c(Nc2nc(-c3c(C)nc4ncccn34)cs2)c(Br)c1 | -0.202
CCCCCCCCc1ccc(CCC(N)(CO)CO)cc1 [Fingolimod] | 3.22 ± 1.4
CCCCCCNC(=O)n1cc(F)c(=O)[nH]c1=O [Carmofur] | -3.39
Cc1ccc([N+](=O)[O-])cc1S(=O)(=O)N(C)/N=C/c1cnc2ccc(Br)cn12 | -9.04
CC(/C=C/C(=O)NO)=C\[C@@H](C)C(=O)c1ccc(N(C)C)cc1 [Trichostatin_A] | -9.24
C[C@H](NC(=O)Cc1cc(F)cc(F)c1)C(=O)N[C@@H]1C(=O)N(C)c2ccccc2-c2ccccc21 | 8.45
CCOC(=O)c1[nH]c2cc(Cl)ccc2c1C(C(=O)NC(C)(C)C)N(C=O)Cc1ccc(Cl)cc1 (centres undefined) | 0.502
Cc1cn(-c2cc(NC(=O)c3ccc(C)c(Nc4nccc(-c5cccnc5)n4)c3)cc(C(F)(F)F)c2)cn1 [Nilotinib] | -3.16
COc1cc2nccc(Oc3ccc(NC(=O)NC4CC4)c(Cl)c3)c2cc1C(N)=O | 5.17
NC1(c2ccc(-c3nc4ccn5c(=O)[nH]nc5c4cc3-c3ccccc3)cc2)CCC1 | 0.884
CN(C)/N=N/c1[nH]cnc1C(N)=O [Dacarbazine] | -9.4
O=C(CCCCCCC(=O)Nc1ccccc1)NO [Vorinostat] | 4.7
COc1cc2nccc(Oc3ccc(NC(=O)C4(C(=O)Nc5ccc(F)cc5)CC4)cc3)c2cc1OC [Cabozantinib_malate] | 13.2
Nc1ncn([C@@H]2O[C@H](CO)[C@@H](O)[C@H]2O)c(=O)n1 [Azacitidine] | -13.8
CC[n+]1c(-c2ccccc2)c2cc(N)ccc2c2ccc(N)cc21 [Ethidium_Bromide] | -18.5
CNc1nc(-c2ccc3c(N)n[nH]c3c2)cc(N2C[C@@H](C(=O)NC3CCCCC3)CC[C@H]2C)n1 | -4.83
